USP10 block: inhibitors of human USP10 deubiquitinase; purified USP10, Ub-rhodamine fluorescence, 60 min; 47,000 compounds, 1.1% hits; Ubiquitin carboxyl-terminal hydrolase 10 (Homo sapiens), Q14694; inhibition, % at 20 µM; AID 1645856, 2021
Target sequence (Q14694 whole entry, looked up): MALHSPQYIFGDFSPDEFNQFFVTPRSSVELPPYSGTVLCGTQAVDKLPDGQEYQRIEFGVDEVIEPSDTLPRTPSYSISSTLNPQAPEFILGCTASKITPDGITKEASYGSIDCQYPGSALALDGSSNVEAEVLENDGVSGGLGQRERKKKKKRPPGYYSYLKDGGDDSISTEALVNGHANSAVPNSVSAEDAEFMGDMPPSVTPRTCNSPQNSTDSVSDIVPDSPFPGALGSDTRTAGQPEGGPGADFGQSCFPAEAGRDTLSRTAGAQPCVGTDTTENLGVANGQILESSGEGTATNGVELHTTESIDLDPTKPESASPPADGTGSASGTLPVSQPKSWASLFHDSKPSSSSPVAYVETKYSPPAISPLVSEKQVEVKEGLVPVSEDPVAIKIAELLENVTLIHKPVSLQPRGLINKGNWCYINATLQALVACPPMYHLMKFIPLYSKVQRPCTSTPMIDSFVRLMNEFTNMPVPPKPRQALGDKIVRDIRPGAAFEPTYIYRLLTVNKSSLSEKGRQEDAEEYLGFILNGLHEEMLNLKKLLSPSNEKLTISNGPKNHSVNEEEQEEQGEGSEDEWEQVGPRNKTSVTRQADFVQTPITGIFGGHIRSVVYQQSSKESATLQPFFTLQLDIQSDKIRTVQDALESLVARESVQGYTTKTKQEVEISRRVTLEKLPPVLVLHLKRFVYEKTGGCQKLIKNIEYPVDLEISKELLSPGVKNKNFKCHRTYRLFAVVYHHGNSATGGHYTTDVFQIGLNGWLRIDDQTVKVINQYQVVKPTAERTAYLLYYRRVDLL
USP8 block: inhibitors of human USP8 deubiquitinase; Ubiquitin carboxyl-terminal hydrolase 8 (Homo sapiens), P40818; purified USP8, Ub-rhodamine cleavage fluorescence, 30 min; inhibition, % at 20 µM; 47,000 compounds, 4.2% hits; AID 1645853, 2021
USP7 block: inhibitors of human USP7 deubiquitinase. Ubiquitin carboxyl-terminal hydrolase 7 (Homo sapiens), Q93009. purified USP7, Ub-rhodamine cleavage fluorescence. inhibition, % at 20 µM. 47,000 compounds, 0.3% hits. AID 1645854, 2021
UCHL1 inh: inhibitors of human UCHL1 deubiquitinase; Ubiquitin carboxyl-terminal hydrolase isozyme L1 (Homo sapiens), P09936; purified UCHL1, Ub-rhodamine cleavage fluorescence; inhibition, % at 20 µM; 47,000 compounds, 0.2% hits
* marks the source's active call; other numbers are inactive results. This is a sample that favours compounds with a hit; in the whole collection about 4.6% have one here. No stated cut-off is given here; in the data, active means inhibition above about 30%; inactive means the rest.

SMILES | USP10 block | USP8 block | USP7 block | UCHL1 inh
COc1oc(C2C/C(=C\C(C)=C\c3ccc([N+](=O)[O-])cc3)CO2)c(C)c(=O)c1C (configuration not stated) | 0 | 3 | -6 | 2
CCCCCC(O)c1c(O)cc2c(c1O)C(=O)c1c(O)cc(O)cc1C2=O (configuration not stated) | 33* | -16 | -104 | 6
CN(C)[C@H]1C(=O)C(C(N)=O)=C(O)C2(O)C(=O)C3=C(O)c4c(O)cccc4C(C)(O)C3C(O)C12 (some centres not stated) | -8 | -94 | 5 | 43*
CN(C)[C@@H]1C(=O)C(C(N)=O)=C(O)[C@@]2(O)C(=O)C3=C(O)c4c(O)cccc4[C@@](C)(O)[C@H]3C[C@@H]12 | -3 | 0 | -74 | 21
CC[C@@H]1[C@@H](C)O[C@@](O)([C@@H](C)[C@H](O)[C@H](C)[C@H]2OC(=O)/C=C/C=C/[C@H](C)[C@@H]([C@@H](C)[C@@H](O)[C@H](C)[C@@]3(O)C[C@@H](O[C@H]4C[C@H](O)[C@H](O)[C@H](C)O4)[C@H](CC)[C@@H](C)O3)OC(=O)/C=C/C=C/[C@@H]2C)C[C@H]1O[C@H]1C[C@H](O)[C@H](O)[C@H](C)O1 | 1 | -15 | 51* | 13
O=C1CSC(c2ccc3c(c2)OCO3)c2c(n(C3CCCCCC3)[nH]c2=O)N1 (configuration not stated) | 24 | 83* | 16 | 4
O=C(NCc1cccnc1)[C@H]1CC[C@@H]2[C@@H](CCN2C2CCCC2)O1 | 6 | 3 | 4 | 0
COc1ccc2c(c1)NC(=O)C21CCNCC1 | 0 | -9 | -1 | -2
COc1cc(O)cc2c1C(=O)O[C@@H](C)CCCC(=O)CCCCC2 | 1 | -14 | 2 | 3
O=C1CSC(c2ccc(F)cc2)c2c(n(C3CCCCCC3)[nH]c2=O)N1 (configuration not stated) | 11 | 83* | 22 | 4
COc1c2c(c(O)c3c1C(=O)c1c(cc(O)c(C)c1O)C3=O)-c1c(cc3c(c1O)C(=O)OC3O)CC2 (configuration not stated) | 75* | 72* | 55* | 69*
CC(C)=CCC[C@H](C(=O)O)[C@@H]1CC[C@]2(C)C3=C(CC[C@@]12C)[C@@]1(C)CCC(=O)C(C)(C)C1CC3 (some centres not stated) | 38* | 13 | 6 | 0
CN1[C@@H]2Cc3ccccc3[C@H]1C[C@@H](NC(=O)c1cccnc1)C2 | -2 | -2 | 1 | -1
Cc1ccccc1SCc1nc2ccccc2c(=O)n1-c1cccc(C(F)(F)F)c1 | 7 | 19 | -14 | 9
COCC(O)C1OC(=O)C(O)CC2C=CC3C4OC2(/C(C)=C\C1C)C3C(O)C(COC)C4OC(=O)c1ccc[nH]1 (configuration not stated) | 4 | 3 | 4 | 1
COc1ccccc1-c1cc([C@H]2CN3CC[C@H]2C[C@@H]3CN)n(C)n1 | -9 | 54* | -46 | -66
COc1ccc(C2SCC(=O)Nc3c2c(=O)[nH]n3C2CCCCCC2)cc1OC (configuration not stated) | 1 | -4 | 1 | -3
CC1Oc2cc3c(-c4c(O)cc(O)c5c(O)c6c(cc45)OC(C)C(C)C6=O)c(O)cc(O)c3c(O)c2C(=O)C1C (configuration not stated) | 68* | 59* | 85* | 88*
CCOc1ccc(C2SCC(=O)Nc3c2c(=O)[nH]n3C2CCCCC2)cc1 (configuration not stated) | 10 | 88* | 18 | 1
Cc1cccc(COc2ccc(C3SCC(=O)Nc4n[nH]c(C)c43)cc2)c1 (configuration not stated) | 7 | 86* | -24 | 8
C=C/C(=C/C(=O)C[C@H](C)C[C@@H](C)CC[C@H](O)[C@H](C)C(=O)CC(O)[C@H](C)[C@@H](C)OC(=O)C[C@@H](O)C1=C(C)C(=O)OC1=O)CC (some centres not stated) | 81* | 77* | 77* | 92*
CCc1noc(-c2ccc(OCC(=O)N3CCN(Cc4ccccc4)CC3)cc2)n1 | -4 | 9 | -3 | 0
Cc1ccc2nc(COC(=O)C(O)(c3ccccc3)c3ccccc3)cc(=O)n2c1 | -2 | 40* | -15 | 2
COC1=C(C2=C(OC)C(=O)c3cc4c(c(O)c3C2=O)C(=O)OC(C)C4)C(=O)c2c(cc3c(c2O)C(=O)OC(C)C3)C1=O (configuration not stated) | -9 | -27 | -67 | 40*
COc1ccc(CNC(=O)c2cn(C)c3ncccc23)cc1 | -1 | 9 | 7 | 1
CC1CC[C@@]2(NC1)O[C@H]1C[C@H]3[C@@H]4CC=C5C[C@@H](O)CC[C@]5(C)[C@H]4CC[C@]3(C)[C@H]1[C@@H]2C (some centres not stated) | -7 | -5 | 1 | 2
COc1c(Cl)ccc2c(=O)c3c(oc12)C1=C2[C@@H](OCO1)[C@@H](OC)c1cc4c(c(O)c1[C@@]2(O)[C@H]3O)C(=O)N(C)[C@H](OC)[C@@H]4O | -8 | -17 | 4 | 12
CC(=O)c1ccc(NC(=O)C(C)N2CC=C(c3ccccc3)CC2)cc1 (configuration not stated) | -3 | 0 | 6 | 1
